Results on five compounds are retold here after PubChem BioAssay.

Results filed as inconclusive are left out. Active and inactive are the calls of the source.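 Rule for the calls, unless noted: active = binding below the plate cutoff, the plate median minus 3 SD, with a reading above zero; inconclusive = below the plate cutoff but reading exactly zero; inactive = the rest.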

The nature of test [1]: rapamycin-like changes in RPL19A-GFP expression – cell-based, S. cerevisiae, multiplex flow cytometry, primary screen (AID 1862; in the data active = percent of DMSO control GFP below about 86%;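 note: lower values mimic rapamycin by blocking the RPL19A rise seen in DMSO cells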). The conditions noted are these: S. cerevisiae RPL19A-GFP strain, flow cytometry fluorescence, 3 h; at 10 µM; stronger effect = lower value.
Test [2] is described as follows: TOR pathway GLN3 branch reporter MEP2-GFP changes – S. cerevisiae, multiplex flow cytometry, primary screen (AID 1867;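 active = GFP response, as percent of the DMSO control, above the screen-wide mean plus 3 SD, about 139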;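 note: median GFP channel fluorescence of barcode-gated MEP2-GFP cells measured by flow cytometry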). Particulars: S. cerevisiae MEP2-GFP strain, 3 h, at 10 µM, stronger effect = higher value, 100% means same as DMSO wells. (In flow cytometry, cells or beads pass a laser one at a time.)
A short description of test [3]: TOR pathway RTG branch CIT2 reporter changes – S. cerevisiae, GFP fusion, multiplex flow cytometry, primary screen (AID 1870;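 active = percent response above a set limit, the screen-wide mean plus 3 SD, cut at about 130% in these data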;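 note: barcoded CIT2-GFP strain pooled with four other GFP strains with rapamycin as positive control; median GFP fluorescence per well over plate mean of DMSO wells so 100% = DMSO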). Particulars: S. cerevisiae CIT2-GFP expression, 3 h, at 10 µM, stronger effect = higher value.
A short description of test [4]: TOR pathway LAP4-GFP level changes – S. cerevisiae, multiplex flow cytometry, primary screen (AID 1873;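 active = GFP signal, as percent of the solvent control, above the screen mean plus 3 SD, about 149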). The conditions noted are these: S. cerevisiae LAP4-GFP expression, 3 h, at 10 µM, stronger effect = higher value.
A short description of test [5]: yeast AGP1-GFP level changes, GLN3 branch – cell-based, multiplex flow cytometry, S. cerevisiae, primary screen (AID 1887;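 active = GFP signal above the screen-wide mean plus 3 SD, that is over about 124.5% of the solvent control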;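 note: AGP1-GFP fusion strain of S. cerevisiae within a five-strain barcoded multiplex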). Particulars: 3 h, at 10 µM, stronger effect = higher value.
The nature of test [6]: reduced mouse 2C T cell binding to pMHC/ICAM-1 vesicles – MLPCN validation set, flow cytometry, LFA-1/ICAM-1 modulator project, pilot screen (AID 2523;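 active = response below a set limit, under 55% cells CD8-positive and vesicle-bound, and CD8 cells' 90th-percentile brightness under 279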;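 for vesicle binding response: mean PE anti-B7-1 fluorescence of CD8+ cells relative to row control; 100% = QL9-loaded vesicles with DMSO vehicle in the same plate row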). Particulars: 2C mouse CD8+ T cells, at 7 µM, stronger effect = lower value; double positive events: measured here: CD8+/vesicle+ event percentage.
Test [7] addresses Integrin beta-1 (Homo sapiens) + Integrin alpha-4 (Homo sapiens) (UniProt P13612+P05556). The test can be described thus: alpha4beta1 integrin LIBS antibody binding reduction – U937 cells, HUTS-21 mAb, flow cytometry, validation set, VLA-4 allosteric modulator project, pilot screen (AID 2674;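 active = inhibition above 50%, about 3 SD of the validation set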;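 note: antibody binding induced by the VLA-4 ligand LDV present at three times its Kd; 0% = LDV ligand with antibody and no compound and 100% = antibody without LDV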). The conditions noted are these: HUTS-21 LIBS mAb binding, at 6.7 µM, stronger effect = higher value, binding induced by LDV ligand.

The nature of test [8]: calorie-restriction mimetic ROS inhibitors, yeast – validation compound set, pilot screen (AID 2706;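 active = superoxide response below 65% of plate, a cut near 3 SD across the whole screen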;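 note: yeast exposed to compound for one week at 30 degrees C before staining; 100% = mean of all compound wells on the same plate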). The conditions noted are these: S. cerevisiae aging, superoxide DHE fluorescence; at 10 µM, stronger effect = lower value.
Test [9] has as its target Beta-adrenergic receptor kinase 1 (Homo sapiens) (UniProt P25098). Briefly: GRK2 binders displacing RNA aptamer, biochemical, validation, human GRK2, bead flow cytometry (AID 488806;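 active = aptamer binding inhibition above 30%, about 3 SD of noise from non-fluorescent compounds; inactive = inhibition at or below 30%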). Particulars: bead-bound GRK2, FAM-aptamer displacement, at 10 µM, stronger effect = higher value.
Test [10] deals with AP-2 complex subunit beta (Homo sapiens) (UniProt P63010). Briefly: beta-arrestin/AP2 interaction blockers – biochemical, validation set, GST-AP2 beads, flow cytometry, pilot screen (AID 504541;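 active = inhibition above 54%, about 3 SD of non-fluorescent compounds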;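 note: AP2 carries R879A mutation and is captured from E. coli lysate; bead-bound FITC arrestin peptide fluorescence measuring arrestin peptide binding to AP2; 0% = DMSO wells and 100% = excess unlabeled arrestin peptide control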). The conditions noted are these: FITC arrestin peptide, at 10 µM, stronger effect = higher value, AP2 beta2 appendage fragment, R879A mutant.
Sequence of AP-2 complex subunit beta (Homo sapiens) (P63010 whole entry, looked up, the tested form may be a part, one chain of several): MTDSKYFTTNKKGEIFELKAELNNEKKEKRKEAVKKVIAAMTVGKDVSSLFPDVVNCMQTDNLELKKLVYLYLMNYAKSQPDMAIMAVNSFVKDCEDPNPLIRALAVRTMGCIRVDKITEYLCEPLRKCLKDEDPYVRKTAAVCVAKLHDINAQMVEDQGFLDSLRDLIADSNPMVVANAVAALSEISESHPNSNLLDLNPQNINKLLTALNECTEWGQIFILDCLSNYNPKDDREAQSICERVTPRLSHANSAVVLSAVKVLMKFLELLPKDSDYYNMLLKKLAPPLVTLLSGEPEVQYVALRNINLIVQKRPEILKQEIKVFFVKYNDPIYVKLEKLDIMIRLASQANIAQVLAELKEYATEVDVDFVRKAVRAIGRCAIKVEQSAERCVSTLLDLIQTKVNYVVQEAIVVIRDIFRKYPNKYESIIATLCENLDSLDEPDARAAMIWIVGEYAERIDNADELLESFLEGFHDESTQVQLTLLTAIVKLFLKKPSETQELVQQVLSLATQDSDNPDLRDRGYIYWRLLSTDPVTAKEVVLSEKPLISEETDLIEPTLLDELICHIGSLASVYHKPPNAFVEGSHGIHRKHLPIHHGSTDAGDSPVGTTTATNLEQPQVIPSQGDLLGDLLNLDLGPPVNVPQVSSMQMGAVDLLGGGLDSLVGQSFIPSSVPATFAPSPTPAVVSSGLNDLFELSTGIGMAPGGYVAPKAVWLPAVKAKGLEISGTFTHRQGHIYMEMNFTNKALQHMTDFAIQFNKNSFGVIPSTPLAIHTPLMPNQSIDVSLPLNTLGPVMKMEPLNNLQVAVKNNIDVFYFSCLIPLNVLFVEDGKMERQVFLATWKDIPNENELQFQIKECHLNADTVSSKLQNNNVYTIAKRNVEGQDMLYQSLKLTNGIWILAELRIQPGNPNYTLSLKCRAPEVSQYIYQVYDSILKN
Test [11] can be described thus: cytosolic pH regulators acting via V-ATPase – S. cerevisiae, pHLuorin, HTS validation (AID 504600; in the data active = response above about 15%;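 note: plate controls were DMSO for no effect and reference compound for full effect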). Particulars: V-ATPase proton transport, at 10 µM, stronger effect = higher value.
Test [12] concerns anti-desmoglein-3 scFv antibody binding to human DSG3. The test can be described thus: blockers of pathogenic pemphigus antibody–desmoglein-3 binding – biochemical, validation compound set, bead-based, flow cytometry, pilot screen (AID 588368).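 Note: signal is the median channel fluorescence of bead-bound GFP antibody.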 Particulars: Protein G beads, DSG3-Fc, scFv-GFP binding, at 10 µM, stronger effect = lower value.
Test [13] is described as follows: Nile Red efflux blockade in pump-expressing yeast – validation compound set, multiplex, phenotypic, pilot screen (AID 588506;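 active = efflux inhibition above 0.42, the validation set average plus 4 SD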;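 note: Nile Red retained in cells so higher fluorescence means more efflux inhibition; 0 = negative control wells and 1 = enniatin B 25 µM full block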). The conditions noted are these: S. cerevisiae pump-expressing triplex, Nile Red efflux flow cytometry; at 10 µM; stronger effect = higher value; the pumps come from Candida albicans.
The target of test [14] is ATP-binding cassette sub-family B member 6 (Homo sapiens) (UniProt Q9NP58). Briefly: blockers of ABCB6-driven porphyrin uptake – K562-ABCB6 cells, flow cytometry, validation set, pilot screen (AID 588550;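 active = inhibition above the screen-wide mean plus 3 SD, about 51%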;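 note: 0% = DMSO wells and 100% = benzethonium chloride 70 µM positive control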). Particulars: K562-ABCB6 porphyrin accumulation, 1 h, at 10 µM, stronger effect = higher value.
Sequence of ATP-binding cassette sub-family B member 6 (Homo sapiens) (Q9NP58 whole entry, looked up): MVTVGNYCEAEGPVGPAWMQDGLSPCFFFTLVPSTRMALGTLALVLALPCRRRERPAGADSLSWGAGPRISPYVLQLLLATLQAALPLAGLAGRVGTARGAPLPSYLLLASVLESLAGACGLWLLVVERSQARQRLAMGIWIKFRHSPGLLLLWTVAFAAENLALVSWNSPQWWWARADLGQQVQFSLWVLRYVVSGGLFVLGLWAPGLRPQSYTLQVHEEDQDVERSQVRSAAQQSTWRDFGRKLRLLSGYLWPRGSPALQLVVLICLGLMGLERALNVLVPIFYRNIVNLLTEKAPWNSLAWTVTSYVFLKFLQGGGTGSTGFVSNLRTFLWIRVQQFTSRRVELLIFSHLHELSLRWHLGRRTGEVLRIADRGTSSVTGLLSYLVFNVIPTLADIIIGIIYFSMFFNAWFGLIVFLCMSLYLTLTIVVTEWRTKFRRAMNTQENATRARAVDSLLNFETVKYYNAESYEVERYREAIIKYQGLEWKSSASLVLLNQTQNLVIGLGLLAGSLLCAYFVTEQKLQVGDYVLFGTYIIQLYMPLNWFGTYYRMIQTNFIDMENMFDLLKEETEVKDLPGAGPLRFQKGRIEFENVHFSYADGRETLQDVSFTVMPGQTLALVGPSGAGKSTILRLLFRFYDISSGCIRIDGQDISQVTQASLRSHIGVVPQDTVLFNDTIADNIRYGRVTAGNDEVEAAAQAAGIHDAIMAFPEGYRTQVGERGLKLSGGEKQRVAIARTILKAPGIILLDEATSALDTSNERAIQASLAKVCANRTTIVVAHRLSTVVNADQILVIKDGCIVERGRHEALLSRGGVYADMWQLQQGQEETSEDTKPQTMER
The nature of test [15]: AML differentiation inducers, ER-HoxA9 marrow cells – cell-based, GFP/MAC1 double positive, flow cytometry, validation set, primary screen (AID 588685;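 active = differentiation response of at least 50%, scaled between solvent and reference control, from cells with both markers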;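 note: compound exposure lasts four days before antibody staining and flow analysis; 0% = DMSO wells and 100% = 5 µM fulvestrant positive control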). Particulars: stronger effect = higher value, normalized: vehicle 0, fulvestrant 100.
The target in test [16] is Beta-2 adrenergic receptor (Homo sapiens) (UniProt P07550). The test can be described thus: agonist-induced loss of surface beta2AR – cell-based, FAP fluorogen, flow cytometry, validation set, pilot screen (AID 504459;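 active = percent response above 42, roughly 3 SD of non-fluorescent test compounds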;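 note: agonist-driven loss of surface beta2AR via internalization measured by FAP dye flow cytometry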). Particulars: Am2.2-beta2AR cells, at 10 µM, stronger effect = higher value.
Sequence of Beta-2 adrenergic receptor (Homo sapiens) (P07550 whole entry, looked up): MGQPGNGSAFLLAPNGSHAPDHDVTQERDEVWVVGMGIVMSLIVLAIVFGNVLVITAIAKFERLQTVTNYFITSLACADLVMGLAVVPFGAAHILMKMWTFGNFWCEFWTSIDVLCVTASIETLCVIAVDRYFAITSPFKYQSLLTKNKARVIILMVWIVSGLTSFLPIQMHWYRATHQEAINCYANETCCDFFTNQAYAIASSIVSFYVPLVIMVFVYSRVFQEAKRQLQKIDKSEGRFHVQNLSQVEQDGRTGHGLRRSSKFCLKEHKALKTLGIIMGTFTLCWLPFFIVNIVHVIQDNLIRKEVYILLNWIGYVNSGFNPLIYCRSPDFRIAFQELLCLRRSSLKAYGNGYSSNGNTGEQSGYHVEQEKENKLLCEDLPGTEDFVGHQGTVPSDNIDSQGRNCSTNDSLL

Sequence of Beta-adrenergic receptor kinase 1 (Homo sapiens) (P25098 whole entry, looked up): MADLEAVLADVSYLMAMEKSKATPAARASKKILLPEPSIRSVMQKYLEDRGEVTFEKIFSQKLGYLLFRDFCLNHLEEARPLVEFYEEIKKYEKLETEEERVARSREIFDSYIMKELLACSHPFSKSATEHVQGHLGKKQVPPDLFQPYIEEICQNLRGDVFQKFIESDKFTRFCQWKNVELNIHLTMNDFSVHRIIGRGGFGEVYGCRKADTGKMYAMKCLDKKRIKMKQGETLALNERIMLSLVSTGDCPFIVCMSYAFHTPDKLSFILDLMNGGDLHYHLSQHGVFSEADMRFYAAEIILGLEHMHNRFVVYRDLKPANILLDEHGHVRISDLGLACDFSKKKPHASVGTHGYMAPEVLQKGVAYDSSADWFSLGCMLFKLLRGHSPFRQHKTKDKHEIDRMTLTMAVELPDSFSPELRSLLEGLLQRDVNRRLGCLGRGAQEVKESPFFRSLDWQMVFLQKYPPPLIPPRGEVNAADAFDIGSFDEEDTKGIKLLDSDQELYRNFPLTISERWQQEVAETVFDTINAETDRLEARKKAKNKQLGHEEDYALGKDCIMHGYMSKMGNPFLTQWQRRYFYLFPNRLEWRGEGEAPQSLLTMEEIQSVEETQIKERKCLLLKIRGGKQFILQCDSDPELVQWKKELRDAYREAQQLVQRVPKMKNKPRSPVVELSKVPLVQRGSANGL
Sequence of Integrin beta-1 (Homo sapiens) + Integrin alpha-4 (Homo sapiens) (P05556 whole entry, looked up): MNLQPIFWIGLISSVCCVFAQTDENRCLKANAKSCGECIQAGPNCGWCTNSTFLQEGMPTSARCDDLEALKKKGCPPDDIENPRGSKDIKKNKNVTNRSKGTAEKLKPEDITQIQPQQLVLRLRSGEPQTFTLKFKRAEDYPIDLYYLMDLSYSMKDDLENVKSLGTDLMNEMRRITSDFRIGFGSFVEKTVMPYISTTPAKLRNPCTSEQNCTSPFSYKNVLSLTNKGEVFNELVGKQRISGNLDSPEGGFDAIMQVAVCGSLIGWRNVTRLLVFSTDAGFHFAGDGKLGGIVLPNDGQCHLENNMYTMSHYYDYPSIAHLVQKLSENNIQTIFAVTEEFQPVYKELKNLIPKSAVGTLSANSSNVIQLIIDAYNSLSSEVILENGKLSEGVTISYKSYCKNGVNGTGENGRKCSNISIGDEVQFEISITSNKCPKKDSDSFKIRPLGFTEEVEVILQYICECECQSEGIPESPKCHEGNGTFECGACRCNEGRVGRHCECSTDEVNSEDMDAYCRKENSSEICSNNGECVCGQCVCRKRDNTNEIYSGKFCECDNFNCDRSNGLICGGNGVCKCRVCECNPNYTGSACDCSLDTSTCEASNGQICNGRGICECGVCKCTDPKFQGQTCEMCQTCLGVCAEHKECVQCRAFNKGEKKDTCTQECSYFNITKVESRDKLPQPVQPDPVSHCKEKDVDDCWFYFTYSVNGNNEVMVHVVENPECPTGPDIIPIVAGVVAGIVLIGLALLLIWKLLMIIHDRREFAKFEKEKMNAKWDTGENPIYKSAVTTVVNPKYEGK
Sequence of Integrin beta-1 (Homo sapiens) + Integrin alpha-4 (Homo sapiens) (P13612 whole entry, looked up): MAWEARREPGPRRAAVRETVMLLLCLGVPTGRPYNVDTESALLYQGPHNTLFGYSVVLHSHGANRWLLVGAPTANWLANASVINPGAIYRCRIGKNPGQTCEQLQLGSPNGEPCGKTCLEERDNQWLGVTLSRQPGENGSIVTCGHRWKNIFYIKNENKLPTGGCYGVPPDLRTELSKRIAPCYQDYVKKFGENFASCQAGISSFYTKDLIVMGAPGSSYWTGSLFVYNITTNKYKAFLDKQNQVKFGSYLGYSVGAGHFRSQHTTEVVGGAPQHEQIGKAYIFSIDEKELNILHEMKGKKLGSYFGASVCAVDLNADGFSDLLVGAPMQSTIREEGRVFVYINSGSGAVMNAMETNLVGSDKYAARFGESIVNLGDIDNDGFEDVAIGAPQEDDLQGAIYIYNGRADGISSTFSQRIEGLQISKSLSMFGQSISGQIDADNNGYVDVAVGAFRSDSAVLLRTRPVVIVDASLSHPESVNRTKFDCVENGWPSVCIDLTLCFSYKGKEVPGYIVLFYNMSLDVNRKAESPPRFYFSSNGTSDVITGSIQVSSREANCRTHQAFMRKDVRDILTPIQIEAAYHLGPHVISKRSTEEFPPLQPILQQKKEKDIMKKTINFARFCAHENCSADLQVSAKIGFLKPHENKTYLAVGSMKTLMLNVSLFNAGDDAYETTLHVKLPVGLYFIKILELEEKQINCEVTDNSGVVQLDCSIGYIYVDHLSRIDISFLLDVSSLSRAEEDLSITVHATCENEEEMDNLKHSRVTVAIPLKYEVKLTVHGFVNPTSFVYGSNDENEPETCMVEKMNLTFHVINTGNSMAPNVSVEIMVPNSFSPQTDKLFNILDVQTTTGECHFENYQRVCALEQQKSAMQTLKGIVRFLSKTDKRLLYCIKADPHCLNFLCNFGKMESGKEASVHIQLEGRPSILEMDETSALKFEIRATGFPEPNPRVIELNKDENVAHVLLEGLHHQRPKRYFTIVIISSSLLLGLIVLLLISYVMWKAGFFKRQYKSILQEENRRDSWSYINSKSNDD

The term inhibition denotes the change of the read-out against control, counted positive when it falls. As for `CC(C)OC(=O)CC1C(=O)NCCN1C(=S)NC(=O)c1cccs1` (stereo not given), the percent of DMSO control GFP in [1] was 98.1% (inactive). The GFP response vs DMSO in [2] was 86.7% (inactive); in test [4] it was 98.4% (inactive). In [3], the percent response of DMSO control is 107% (inactive). Besides, the GFP response, % of DMSO in [5] was 107% (inactive). This compound also had a double positive events in test [6] of 63.2%. In test [6], the vesicle binding response was 190% (inactive). Further, the figures for the inhibition in [7], in test [10] and in test [14] were 10% (inactive), -4.49% (inactive) and 8% (inactive), respectively. Further, the superoxide response (% of plate) in test [8] is 87.2% (inactive). Further, the aptamer binding inhibition in [9] is -2% (inactive). The response in [11] is 2.24% (inactive). For the same compound, the binding (% of control) in test [12] is 104% (inactive). Also, the efflux inhibition (fraction of control) in test [13] was -0.2 (inactive). Further, the differentiation response in test [15] is 0% (inactive).

With `CCOC(=O)c1oc2cc(OCC(N)=O)ccc2c(=O)c1-c1ccc(OC)c(OC)c1`, in test [1], the percent of DMSO control GFP is 109% (inactive). Moreover, the GFP response vs DMSO in [2] is 97.9% (inactive); in test [4], 94.3% (inactive). Besides, the percent response of DMSO control in test [3] was 107% (inactive). The GFP response, % of DMSO in test [5] was 101% (inactive). Moreover, the double positive events in [6] was found to be 62.1%. Also, in test [6], the vesicle binding response is 207% (inactive). Also, the inhibition in test [7] is 24.9% (inactive); in test [10] it was 2.96% (inactive); in test [14] it was 8% (inactive). Also, in test [8], the superoxide response (% of plate) is 90.1% (inactive). In addition, the aptamer binding inhibition in test [9] is 1% (inactive). Also, in [11], the response was -0.67% (inactive). Besides, the binding (% of control) in [12] was 100% (inactive). Further, the efflux inhibition (fraction of control) in [13] is -0.01 (inactive). The differentiation response in [15] was -18% (inactive).

On to `CC(=O)Nc1nc(CCC(C)C)cc2c1c(=O)oc1ccccc12`, for which the percent of DMSO control GFP in test [1] was 102% (inactive). For the same compound, the GFP response vs DMSO is 98.3% (inactive) in [2] and 96% (inactive) in [4]. Besides, the percent response of DMSO control in test [3] is 100% (inactive). Moreover, the GFP response, % of DMSO in test [5] is 88.6% (inactive). This compound registered a double positive events in [6] of 60.5%. Moreover, the vesicle binding response in [6] was 77.6% (inactive). Moreover, the inhibition was 1.62% (inactive) in test [7], 2.41% (inactive) in test [10] and -8% (inactive) in test [14]. Moreover, in test [9], the aptamer binding inhibition is 0% (inactive). Besides, the response is -19.1% (inactive) in test [16] and 0.7% (inactive) in test [11]. The binding (% of control) in test [12] is 75.5% (inactive). In test [13], the efflux inhibition (fraction of control) was 0.39 (inactive). For the same compound, the differentiation response in test [15] was 16.9% (inactive).

For the compound `CCN(CC)CCNc1ccc(CO)c2sc3ccccc3c(=O)c12`, the percent of DMSO control GFP in test [1] was 104% (inactive). Besides, the GFP response vs DMSO in [2] is 109% (inactive); in test [4], 112% (inactive). Besides, in test [3], the percent response of DMSO control was 112% (inactive). Further, in test [5], the GFP response, % of DMSO is 103% (inactive). The same compound displayed a double positive events in test [6] of 47.8%. The vesicle binding response in test [6] was 231% (inactive). In addition, the inhibition in test [7] is 21.2% (inactive); in [10] it was -0.76% (inactive); in [14], 8% (inactive). Besides, in test [8], the superoxide response (% of plate) is 109% (inactive). In test [9], the aptamer binding inhibition was -5% (inactive). Also, the response in [11] is 2.76% (inactive). In addition, the binding (% of control) in [12] was 120% (inactive). In addition, the efflux inhibition (fraction of control) in test [13] was -0.39 (inactive). The differentiation response in test [15] is -8.27% (inactive).

Take `Cc1ccc2c(c1)c1c3n2CCCNC3CCC1` (stereo not given): the percent of DMSO control GFP in test [1] was 103% (inactive). Moreover, the GFP response vs DMSO in test [2] is 106% (inactive); in [4], 95.4% (inactive). Also, the percent response of DMSO control in [3] is 107% (inactive). Moreover, the GFP response, % of DMSO in [5] is 94% (inactive). Further, the double positive events in test [6] is 63.9%. Besides, in [6], the vesicle binding response is 229% (inactive). Also, the inhibition in test [7] was 10% (inactive); in [10] it was -3% (inactive); in [14], 9% (inactive). In [8], the superoxide response (% of plate) is 85.7% (inactive). Besides, in test [9], the aptamer binding inhibition is -4% (inactive). In addition, the response in test [11] was 3.62% (inactive). For the same compound, in test [12], the binding (% of control) is 111% (inactive). Further, the efflux inhibition (fraction of control) in [13] was -0.05 (inactive). The differentiation response in test [15] was -3.43% (inactive).
